This is one part of a sample in which hits are shown more often than they occur.
TbPYK inhibitor: T. brucei pyruvate kinase inhibition; Q57TT1; AID 624173; hit rate 0.12% among 410,000; Potency, µM (series often up to 76.8 µM), actives largely listed as inhibitors; TbPYK enzyme, Kinase-Glo Plus ATP luminescence, 45 min; also: nearly all actives have a fitted effect of over 50% in size
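Glycolytic pyruvate kinase of T. brucei was incubated with substrate, test compound and 130 uM ADP for 45 minutes at room temperature. Luminescent Kinase-Glo Plus signal was measured after 10 minutes.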
LmPK inhibitor: LmPK (Leishmania mexicana) enzyme inhibition; purified LmPK, Kinase-Glo ATP luminescence, 1 h; Potency, µM (highest dose often 57.5 µM), most hits filed as inhibitors; hit rate 0.37% among 290,000; AID 1721
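Purified LmPK (0.1 nM) converted ADP (0.1 mM) to ATP with PEP (0.5 mM) in imidazole buffer pH 7.2 with KCl and MgCl2, 1 h at room temperature. ATP was read by Kinase-Glo luminescence; data normalized to uninhibited and no-enzyme controls.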
Shiga toxin inh: inhibitors of Shiga toxin in Vero cells; Vero cells, Shiga toxin protein synthesis inhibition reporter; inhibition, % at 38.7 µM; hit rate 9.2% among 290,000; AID 2315; in the data active = inhibition mostly above about 28%, no sharp cut-off; inactive = mostly below about 43%
CHX counter: counter-screen hit for Shiga toxin inhibitors, cycloheximide. cell reporter, cycloheximide protein synthesis inhibition counterscreen. hit rate 12% among 300,000. max response, %; in the data active = max response mostly above about 13%, no sharp cut-off; inactive = mostly below about 14%; also: read at 38.3 µM for the half of the compounds with a filed dose
FBPA Giardia inh: Giardia lamblia aldolase inhibition. purified Giardia FBPA. hit rate 0.71% among 290,000. Potency, µM (titrated, usually from 59.6 µM), hits mostly inhibitors. AID 2451; also: nearly all actives have a fitted effect of over 55% in size
Target sequence (A8B2U2 whole entry, looked up): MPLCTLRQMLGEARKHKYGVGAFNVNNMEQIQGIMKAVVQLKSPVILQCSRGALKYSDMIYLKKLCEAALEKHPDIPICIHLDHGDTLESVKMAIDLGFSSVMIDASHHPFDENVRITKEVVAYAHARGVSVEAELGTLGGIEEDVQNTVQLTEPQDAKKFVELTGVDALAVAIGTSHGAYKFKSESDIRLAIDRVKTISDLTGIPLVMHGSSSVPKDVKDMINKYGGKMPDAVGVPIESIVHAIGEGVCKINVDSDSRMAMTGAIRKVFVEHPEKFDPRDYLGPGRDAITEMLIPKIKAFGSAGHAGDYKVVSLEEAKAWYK
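40 nM FBPA preincubated 10 min at RT with compound (up to 57.5 uM final), then substrate plus GAPDH/TPI/NAD/arsenate coupling and diaphorase/resazurin added. Fluorescence read after 20 min at RT, 525/598 nm.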
Sm TGR inh: S. mansoni TGR enzyme inhibition. Q962Y6. purified TGR, DTNB reduction, TNB absorbance 405 nm. Potency, µM (highest dose often 114 µM), most hits filed as inhibitors. hit rate 3% among 360,000. AID 485364; also: nearly all actives have a fitted effect of over 60% in size
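TGR 20 nM + NADPH 100 uM (dispensed conc.), cpd preinc 15 min RT; start with NADPH (500 uM addition) then DTNB (15 mM addition). Kinetic TNB absorbance, 405 nm filter. Four-parameter Hill fit across titration.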
Of the large screens only hits and unclear results are named; the others gave an inactive call. Unless noted, calls follow the shape of the dose curve; as a rule, active = well fitted curve in the direction sought with a large enough effect; inconclusive = small, poorly fitted or top-dose-only effect, or another doubt; inactive = no such curve, though single readings can be large; an effect the other way counts as inactive or inconclusive.

COc1ccc(CCNC(=O)CSc2nnc(-c3ccccc3)o2)cc1OC	none
Cc1ccc(OCC(=O)N2CCCCC2C)c([N+](=O)[O-])n1 (stereo unspecified)	none (no result: LmPK inhibitor, Shiga toxin inh, CHX counter, FBPA Giardia inh, Sm TGR inh)
CC(C)c1ccc(-n2cnn(-c3ncccc3[N+](=O)[O-])c2=O)cc1	Shiga toxin inh 77, CHX counter 34 (no result: Sm TGR inh)
O=C(COc1ccc(Br)cc1Cl)NC(=O)NC1CCCC1	none (no result: LmPK inhibitor, Shiga toxin inh, CHX counter, FBPA Giardia inh)
O=C(Oc1ccc2ccc(O)cc2c1)c1ccccc1Cl	Shiga toxin inh 44, CHX counter 32
Cc1ccc(C2=NC(c3ccc(F)cc3)=Nc3ccc(C)cc3N2)cc1	none (no result: LmPK inhibitor, Shiga toxin inh, CHX counter, FBPA Giardia inh)
O=C(c1ccco1)N1CCN(Cc2cc(=O)oc3cc(O)ccc23)CC1	Sm TGR inh 45µM (no result: LmPK inhibitor, Shiga toxin inh, CHX counter, FBPA Giardia inh)
O=[N+]([O-])c1ccc2nc(-c3ccc(Cl)cc3)[nH]c2c1	Shiga toxin inh active, CHX counter 91.5
CN(CCOc1ccc(C=C2C(=O)NC(=O)NC2=O)cc1)c1ccccn1	TbPYK inhibitor inconclusive, CHX counter 27, Sm TGR inh inconclusive
COc1ccc(NC(=O)c2cc(-c3ccc(OC)c(OC)c3)nc3ccccc23)c(OC)c1	none
COCc1ccc(C(=O)N2CCCC(C(=O)c3ccc(Cl)cc3C)C2)o1 (stereo unspecified)	Sm TGR inh 32µM (no result: FBPA Giardia inh)
Cc1cc(C)nc(NS(=O)(=O)c2ccc(NC(=S)NC(=O)c3cccnc3)cc2)n1	FBPA Giardia inh inconclusive, Sm TGR inh inconclusive
Cc1oc(-c2ccc(Cl)cc2)cc1-c1nn2c(-c3ccoc3C)nnc2s1	FBPA Giardia inh inconclusive, Sm TGR inh 22µM
c1ccc(OCc2nc3ccccc3s2)cc1	LmPK inhibitor inconclusive, Shiga toxin inh 67.8, CHX counter 61.3
Cn1cccc1CNC(=O)Nc1ccc(Cl)cc1	Shiga toxin inh 59, CHX counter 49
NNC(=O)CSc1ncc(-c2ccccc2)[nH]1	none
O=C(Nc1ccc(Br)cc1)c1ccc2c(c1)OCO2	Shiga toxin inh 162, CHX counter 38
Cc1cccc(-n2ncc3c(Nc4ccc(F)cc4)ncnc32)c1	Shiga toxin inh 52, CHX counter 44
COc1cccc2cc(-c3nnc(-c4ccccc4)o3)c(=O)oc12	Shiga toxin inh 86.7, CHX counter 38.7
COc1cc(OC)cc(C(=O)NNC(=O)CCNC(=O)c2ccc(Br)cc2)c1	none (no result: LmPK inhibitor, Shiga toxin inh, CHX counter, FBPA Giardia inh, Sm TGR inh)
Cc1ccccc1C(=O)N/N=C/c1ccncc1	none (no result: FBPA Giardia inh)
Cc1ccc2c(c1)c(=O)c1ccccc1n2CCCC(=O)Nc1ccc(C)c(F)c1	none (no result: LmPK inhibitor, Shiga toxin inh, CHX counter, FBPA Giardia inh)
Cc1ccc(N/N=C/c2ccc(N3CCOCC3)cc2)cc1C	Shiga toxin inh 136, CHX counter 59, Sm TGR inh 25µM
CC(=O)c1cccc(NC(=O)c2ccco2)c1	none
O=C(O)c1ccccc1-c1ccccc1C(=O)Nc1nc2ccccc2s1	FBPA Giardia inh inconclusive
CCCCOC(=O)c1ccc(NC(=O)c2cc3c(=O)n4cccc(C)c4nc3s2)cc1	none (no result: LmPK inhibitor, Shiga toxin inh, CHX counter, FBPA Giardia inh)
O=C(Nc1ccc2c(c1)OCCO2)c1cc2sccc2n1Cc1ccccc1	Shiga toxin inh 126.3 (no result: FBPA Giardia inh)
CSc1nnc2c(n1)c(C)nn2-c1cccc(C)c1	Shiga toxin inh 36, CHX counter 20
O=C(O)CSCc1cn2cc(Cl)ccc2n1	FBPA Giardia inh inconclusive
O=C(CC1C(=O)NCCN1Cc1cccc(F)c1)NC1CCCCC1 (stereo unspecified)	Sm TGR inh 35µM (no result: FBPA Giardia inh)
Cc1ccc(N2C(=O)[C@@H]3[C@H](C2=O)[C@H]2C=CC=NN2[C@@H]3C(=O)Nc2ccc(Cl)cc2)cc1	none
CC12CCC(=O)N1C(C(=O)Nc1nc(-c3ccccc3Cl)cs1)CS2 (stereo unspecified)	none (no result: LmPK inhibitor, Shiga toxin inh, CHX counter, FBPA Giardia inh)
N/C(Cc1nc(-c2ccc(Br)cc2)cs1)=N\O	Shiga toxin inh 78, CHX counter 26
CCOC(=O)c1csc(NC(=O)CC2CCCC2)n1	Shiga toxin inh 32.1, CHX counter 25.0
Cn1cc(C(=O)N/N=C/c2cccs2)c2ccccc21	Shiga toxin inh 67, CHX counter 39
COc1cccc(/C=N\NC(=O)c2ccc(C)nc2)c1	Shiga toxin inh 45.8, CHX counter 29.1
O=C(N/N=C\C=C\c1ccco1)c1cc(-c2ccc3ccccc3c2)n[nH]1	Shiga toxin inh active, CHX counter 24, Sm TGR inh inconclusive
COCc1c(C(=O)NCC(c2ccco2)N2CCCC2)oc2ccccc12 (stereo unspecified)	none (no result: LmPK inhibitor, Shiga toxin inh, CHX counter, FBPA Giardia inh, Sm TGR inh)
COC(=O)c1sc(NC(=O)/C=C/c2ccc(C)o2)nc1C	Shiga toxin inh 55.5, CHX counter 32.9, Sm TGR inh 44.7µM
COC(=O)c1ccccc1NC(=O)CSc1cc(-c2ccccc2)nc(C)n1	none (no result: LmPK inhibitor, Shiga toxin inh, CHX counter, FBPA Giardia inh)
C=C(C)CSc1nc(N)c(C#N)c(-c2ccc(C)cc2)c1C#N	Sm TGR inh 35µM
COc1ccc(CN2CCNC(=O)C2CC(=O)NC2CCCC2)c(OC)c1 (stereo unspecified)	none (no result: FBPA Giardia inh)
COc1cccc2cc(C(=O)NC(C)c3ccccc3)c(=O)oc12 (stereo unspecified)	none
COc1ccc(NC(=S)N(C)CC2COc3ccccc3O2)cc1 (stereo unspecified)	Shiga toxin inh 73.1, CHX counter 24.2
CC(C)(C)c1csc(NC(=O)CS(=O)(=O)c2ccccc2)n1	Shiga toxin inh 127, CHX counter 39
COc1ccc(C(=O)N/N=C\c2coc3ccccc3c2=O)cc1	LmPK inhibitor inconclusive, Sm TGR inh inconclusive
CC(=O)c1cc(F)c(N2CCN(C(=O)c3ccco3)CC2)cc1C	CHX counter 31, Sm TGR inh inconclusive
Nc1c(C(=O)Nc2ccccc2F)sc2nc(-c3cccnc3)ccc12	none
Cc1ccnc(Nc2nc3ccccc3o2)n1	TbPYK inhibitor inconclusive, LmPK inhibitor 22µM
COc1ccc(NC(=O)C2CCCN(c3ncccn3)C2)cc1 (stereo unspecified)	Shiga toxin inh 92, CHX counter 30
COc1ccc2cc(-c3nc4ccccc4n3C)c(=O)oc2c1	Shiga toxin inh 67, CHX counter 41
CC(=O)N(CC#CCN(C(C)=O)c1ccccc1)c1ccccc1	none (no result: LmPK inhibitor, Shiga toxin inh, CHX counter, FBPA Giardia inh, Sm TGR inh)
CC(=O)Nc1cccc(-c2nnc(-c3ccccc3)o2)c1	Shiga toxin inh 106, CHX counter 45
C=CC[n+]1c(C)csc1Nc1cccc(Br)c1	Sm TGR inh inconclusive
O=C(COc1ccccc1)NCCSc1ccccc1	CHX counter 14.0
Cc1cccc(NC(=O)CSc2nnc(-c3ccco3)c(-c3ccco3)n2)c1	FBPA Giardia inh inconclusive, Sm TGR inh 3.5µM
CCN(CC(=O)Nc1ccc2c(c1)OCCO2)S(=O)(=O)c1ccc(C)cc1	none
CCOC(=O)C1(Cc2cccc(Cl)c2)CCCN(C(=O)c2ccc(C)nc2)C1 (stereo unspecified)	none
Cc1ccc(CNC(=O)c2oc3c(c2C)-c2nn(Cc4ccc(Cl)cc4)cc2CC3)cc1	none (no result: LmPK inhibitor, Shiga toxin inh, CHX counter, FBPA Giardia inh)
COc1ccc(Cc2nnc(-c3cccc(C)c3)o2)cc1OC	Shiga toxin inh 43, CHX counter 21
CCc1ccc(N/C(SCc2cccc(F)c2)=C(/C#N)C(=O)NCc2ccco2)cc1	CHX counter 21.0
Cc1sc2nc(CN3CCCC3)nc(Cl)c2c1C	Sm TGR inh 7.1µM
